In general, inhibition refers to the change of the read-out against control, counted positive when it falls. In general, viability refers to the share of living cells, or the viability signal relative to a control.

The nature of experiment [1]: LFS_MB_1R medulloblastoma cell growth inhibition, synergistic combos for chromothripsis tumors, cisplatin or BGB combos (AID 1671452).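 Note: cells exposed for 96 hours before readout.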 The conditions noted are these: LFS_MB_1R medulloblastoma cells, stronger effect = higher value.
The nature of experiment [2]: CRL2098 osteosarcoma cell growth inhibition, synergistic combos for chromothripsis tumors, BGB or cisplatin IC20 combos (AID 1671454).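 Note: cells exposed for 96 h before readout; 0% = vehicle DMSO and 100% = killing by high DMSO.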 The conditions noted are these: CRL2098 osteosarcoma cells, drug combinations, stronger effect = higher value.
Experiment [3] is described as follows: HD-MB03 medulloblastoma cell growth inhibition, synergistic combos for chromothripsis tumors, BGB or cisplatin IC20 combos (AID 1671455; in the data active = inhibition above about 83%;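 note: 0% = vehicle DMSO and 100% = high DMSO as cytotoxic control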). The conditions noted are these: HD-MB03 medulloblastoma cells, stronger effect = higher value.
Experiment [4] is described as follows: UWB1.289 ovarian carcinoma cell growth inhibition, synergistic combos for chromothripsis tumors, BGB or cisplatin combos (AID 1671456).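 Note: cells exposed to compound for four days; 0% = vehicle DMSO and 100% = killing by high DMSO.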 The conditions noted are these: UWB1.289 ovarian carcinoma cells, stronger effect = higher value.
A short description of experiment [5]: LFS_MB_2R medulloblastoma cell growth inhibition, synergistic combos for chromothripsis tumors, cisplatin combos (AID 1671457).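 Note: cells exposed to compound for four days before readout.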 The conditions noted are these: LFS_MB_2R medulloblastoma cells, stronger effect = higher value.
Experiment [6] is described as follows: UWB1.289_BRCA1 ovarian cancer growth, cell-based, BGB or cisplatin combinations (AID 1671459). The conditions noted are these: UWB1.289 BRCA1 ovarian carcinoma, drug combinations, stronger effect = higher value.
Experiment [7] in a line: human astrocyte viability loss, single and combined drugs, cytotoxicity control for chromothriptic childhood tumor combination screen, cell-based, BGB or cisplatin IC20 combos (AID 1671460).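 Note: cells exposed to compounds for 96 hours before viability readout; 0% = vehicle and 100% = killing control.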 The conditions noted are these: Human astrocytes, drug combinations, stronger effect = higher value.
A short description of experiment [8]: liver-stage malaria parasite growth inhibition, primary screen, cell-based, HepG2, luciferase luminescence, HepG2 viability (AID 624349; in the data active = parasite load remaining mostly below about 12%, no sharp cut-off; inactive = mostly above about 10%;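 note: 100% = mean of DMSO negative control wells on the same plate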). The conditions noted are these: P. berghei liver stage in HepG2, luciferase luminescence, concentration not given here; parasite load remaining: stronger effect = lower value; viability: measured here: HepG2 viability without parasites.

The nature of experiment [9]: viability rescue of complex I mutant cybrids, primary screen, cell-based, galactose medium, ATP luminescence (AID 1645843;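 active = z-score of at least 1.8 in each of two replicates, scored against plate mean and spread of sample wells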;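 note: positive z means more ATP and so rescue of galactose-driven cybrid death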). The conditions noted are these: complex I mutant cybrid cells, 72 h, stronger effect = higher value.
Experiment [10] concerns the target NAD(+) hydrolase SARM1 (Homo sapiens) (UniProt Q6SZW1). Kind of experiment: SARM1 TIR NADase inhibitors, cell lysate, NAD-Glo luminescence (AID 1508614;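 active = compound whose remaining NAD level is above about 45 nM, limit read from the data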;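 note: higher remaining NAD means stronger inhibition of SARM1 NADase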). The conditions noted are these: SAM-TIR HEK293T lysate NADase, at 1 µM, stronger effect = higher value.
The target in experiment [11] is Mitogen-activated protein kinase 7 (Homo sapiens) (UniProt Q13164). Nature of the experiment: ERK5 transactivation activators in reporter cells, primary screen, cell-based, HTS (AID 1508626;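 active = luciferase signal above three times the same-plate solvent-only control wells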;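 note: luciferase driven by Gal4-ERK5 fusion binding five Gal4 sites before minimal TATA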). The conditions noted are these: HeLa Gal4-ERK5 transactivation, 18 h, at 5 µM, stronger effect = higher value.
Sequence of Mitogen-activated protein kinase 7 (Homo sapiens) (Q13164 whole entry, looked up, the tested form may be a part): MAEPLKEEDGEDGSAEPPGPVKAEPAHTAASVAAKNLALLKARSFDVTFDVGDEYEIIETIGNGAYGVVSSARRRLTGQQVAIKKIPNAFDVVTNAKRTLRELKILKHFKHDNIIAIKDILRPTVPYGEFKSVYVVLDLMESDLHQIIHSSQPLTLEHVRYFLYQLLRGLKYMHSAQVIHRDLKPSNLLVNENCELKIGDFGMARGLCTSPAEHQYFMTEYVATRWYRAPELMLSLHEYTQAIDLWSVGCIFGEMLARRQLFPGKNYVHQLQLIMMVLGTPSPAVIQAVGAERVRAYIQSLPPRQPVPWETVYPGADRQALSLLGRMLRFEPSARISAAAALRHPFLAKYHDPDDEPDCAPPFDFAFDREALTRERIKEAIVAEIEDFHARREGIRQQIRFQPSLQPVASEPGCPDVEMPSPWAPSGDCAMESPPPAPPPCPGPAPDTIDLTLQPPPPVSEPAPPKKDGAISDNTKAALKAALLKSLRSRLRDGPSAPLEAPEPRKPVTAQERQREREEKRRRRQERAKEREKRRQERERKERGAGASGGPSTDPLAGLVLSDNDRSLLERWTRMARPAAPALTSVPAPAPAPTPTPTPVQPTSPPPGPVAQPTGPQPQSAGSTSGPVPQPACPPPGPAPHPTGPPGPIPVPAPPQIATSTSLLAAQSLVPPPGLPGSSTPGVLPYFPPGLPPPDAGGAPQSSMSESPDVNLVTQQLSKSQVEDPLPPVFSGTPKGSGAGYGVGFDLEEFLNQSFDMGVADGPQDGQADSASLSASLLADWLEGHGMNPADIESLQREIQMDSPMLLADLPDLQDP
A short description of experiment [12]: circadian clock period modulators, cell-based, LOPAC library, luminescence reporter (AID 2774; call rule not given here;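 note: values are relative to mean of DMSO wells on each plate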). The conditions noted are these: circadian reporter cells, at 7 µM, actives lie on both sides.
The subject of experiment [13] is Hepatitis C virus NS3 helicase. Kind of experiment: HCV NS3 helicase inhibitors, primary screen, biochemical, fluorescence polarization, LOPAC1280 library (AID 687035; in the data active = inhibition above about 37%). The conditions noted are these: Purified HCV NS3 helicase, Cy5-dT15 ssDNA binding fluorescence polarization; stronger effect = higher value; concentration not given here.
The nature of experiment [14]: Cy5 fluorescence quenching or enhancement artefacts, artefact control for HCV NS3 helicase inhibitor project, biochemical, LOPAC1280 (AID 687037; call rule not given here). The conditions noted are these: Cy5-DNA-NS3h complex fluorescence interference counterscreen.
Experiment [15] is described as follows: phospholipid biosynthesis inhibitors in animal cells, primary screen, cell-based, LOPAC library, screen 4 (AID 1347384; call rule not given here). The conditions noted are these: phospholipid biosynthesis inhibition screen, at 10 µM.
Experiment [16] can be described thus: kinase inhibitors against Plasmodium liver-stage infection, cell-based, known kinase inhibitor set, luminescence, hepatoma host viability (AID 624392; call rule not given here;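 note: infected cells incubated roughly two days before readout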). The conditions noted are these: Plasmodium liver stage in hepatoma cells, luciferase luminescence, concentration not given here; liver cell % of control: measured here: host liver cell viability; parasite % of control: stronger effect = lower value.

The mark [17] stands for this setting: measured here: combination with BGB IC40, at 0.05 µM.
Where [18] appears, read: measured here: combination with cisplatin, at 0.5 µM.
Where [19] appears, read: measured here: combination with cisplatin, at 5 µM.
Setting [20] is: measured here: combination with BGB at IC20, at 0.5 µM.
Where [21] appears, read: measured here: combination with cisplatin at IC20, at 0.5 µM.
[22] abbreviates: measured here: combo with BGB at IC20, at 0.5 µM.
Where [23] appears, read: measured here: combo with cisplatin at IC20, at 0.5 µM.
[24] abbreviates: measured here: inhibition with BGB combination, at 0.05 µM.
Where [25] appears, read: measured here: inhibition with cisplatin combination, at 0.05 µM.
Where [26] appears, read: BGB combination, concentration series, at 5 µM.
Setting [27] is: cisplatin combination, concentration series, at 5 µM.
Where [28] appears, read: measured here: combo with BGB IC20, at 0.5 µM.
Setting [29] is: measured here: combo with cisplatin IC20, at 0.5 µM.

“And” between values parts separate entries of the source, which are not always exact repeats. Identical values can stand only once. The source made the active and inactive calls. Cut-off read from the data, not from the text of the source, unless noted: active = inhibition above about 80%; inactive = the rest.

Sequence of NAD(+) hydrolase SARM1 (Homo sapiens) (Q6SZW1 whole entry, looked up, the tested form may be a part): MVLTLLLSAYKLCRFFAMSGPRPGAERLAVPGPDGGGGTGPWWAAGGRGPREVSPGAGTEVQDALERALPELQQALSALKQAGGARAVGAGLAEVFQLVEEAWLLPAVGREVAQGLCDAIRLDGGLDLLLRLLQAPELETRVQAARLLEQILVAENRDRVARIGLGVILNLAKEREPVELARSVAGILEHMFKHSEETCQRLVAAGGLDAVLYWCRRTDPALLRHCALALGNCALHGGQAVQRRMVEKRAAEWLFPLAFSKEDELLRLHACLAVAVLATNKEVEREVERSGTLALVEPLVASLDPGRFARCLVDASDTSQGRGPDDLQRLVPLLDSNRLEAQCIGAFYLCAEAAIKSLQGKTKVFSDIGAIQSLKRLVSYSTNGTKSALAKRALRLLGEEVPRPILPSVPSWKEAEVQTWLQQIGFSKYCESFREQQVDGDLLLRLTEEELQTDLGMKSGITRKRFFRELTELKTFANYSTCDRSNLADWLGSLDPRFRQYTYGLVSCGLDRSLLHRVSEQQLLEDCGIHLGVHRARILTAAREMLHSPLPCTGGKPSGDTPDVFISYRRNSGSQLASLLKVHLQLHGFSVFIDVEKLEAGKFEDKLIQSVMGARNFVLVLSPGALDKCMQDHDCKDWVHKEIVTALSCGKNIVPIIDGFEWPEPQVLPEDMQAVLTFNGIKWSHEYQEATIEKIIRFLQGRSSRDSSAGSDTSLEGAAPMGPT

Take `CC(C)(C)OC(=O)Nc1ccc(-c2cc(C(=O)NCCCCCCC(=O)NO)no2)cc1`: the inhibition was -23.9% (inactive) and 0.63% (inactive) in [1] (at 0.5 µM); -39.1% and -9.87% in experiment [1] (setting [17]); -43.1% and 4.1% in experiment [1] (setting [18]); 61.5% and 70.7% in [1] (setting [19]); -72.5% (inactive) and -77.6% (inactive) in experiment [2] (at 0.5 µM); -95.4% and -52.6% in experiment [2] (setting [20]). The inhibition in [2] (setting [21]) was -69.5% and -63.5%; in experiment [3] (at 0.5 µM), 9.94% (inactive) and 21.1% (inactive); in experiment [3] (setting [22]) it was 2.31% and 13%; in [3] (setting [23]), 19.2% and 51.1%; in experiment [4] (at 0.5 µM) it was -1.75% (inactive) and 9.21% (inactive); in experiment [4] (setting [24]), -25.1% and -31.2%. For the same molecule, the inhibition was -18.4% and -19.7% in experiment [4] (setting [25]); -15% (inactive) and -8.72% (inactive) in experiment [5] (at 0.5 µM); -1.56% and 8.91% in experiment [5] (setting [18]); 69.3% and 57.6% in experiment [5] (setting [19]); 81.5% and 72.3% in experiment [6] (setting [26]); -3.45% (inactive) and 2.97% (inactive) in [6] (at 0.5 µM). In addition, the inhibition in [6] (setting [27]) is 90.6% and 89.6%; in [7] (at 0.5 µM) it was 10.3% (inactive) and 12.5% (inactive); in experiment [7] (setting [28]), 8.87% and 11.7%; in [7] (setting [29]), 7.42% and 16.9%.
As to `CC(C)CN(C[C@@H](O)[C@H](Cc1ccccc1)NC(=O)O[C@H]1CCOC1)S(=O)(=O)c1ccc(N)cc1`, in experiment [8], the parasite load remaining was 15.6% (inactive) and the viability worked out at 75.5%. In addition, the z-score in [9] is 0.4 (inactive).
Take `CCC(=O)OCC(=O)[C@@]1(OC(=O)CC)[C@@H](C)C[C@H]2[C@@H]3CCC4=CC(=O)C=C[C@]4(C)[C@@]3(F)[C@@H](O)C[C@@]21C`: the remaining NAD in experiment [10] is 10 nM (inactive). For the same molecule, in experiment [11], the luciferase signal was 156 AU (inactive).
With `O=c1c2ccccc2nc2n1CCc1c-2[nH]c2ccccc12`, in experiment [12], the period change was 0.11 h (inactive). Besides, the inhibition in experiment [13] is 2% (inactive). The fluorescence ratio (interference) in [14] was 1 (inactive). Also, the molecule was called inactive in experiment [15]. Also, the z-score in experiment [9] was 1.2 (inactive).
In the case of `O=C(NOC[C@H](O)CO)c1ccc(F)c(F)c1Nc1ccc(I)cc1F`, the molecule was classed as inactive in experiment [15].
`CC(C)(N)c1ccc(-c2nc3ccccc3nc2-c2ccccc2)cc1`: in experiment [16], the liver cell % of control was 41.6% and 76.6% and 85.6%; the parasite % of control is 0.22% (inactive) and 84.1% (inactive) and 92.8% (inactive).
As to `COc1cc(C(=O)NC2CCN(C)CC2)ccc1Nc1ncc2c(n1)N(C1CCCC1)CCC(=O)N2C(C)C`, in [16], the liver cell % of control came out at 99.8% and the parasite % of control is 139% (inactive).
With `CO[C@H]1/C=C/O[C@@]2(C)Oc3c(C)c(O)c4c(O)c(c(/C=N\N5CCN(C6CCCC6)CC5)c(O)c4c3C2=O)NC(=O)/C(C)=C\C=C\[C@H](C)[C@H](O)[C@@H](C)[C@@H](O)[C@@H](C)[C@H](OC(C)=O)[C@@H]1C`, the inhibition in experiment [1] (at 0.5 µM) was -26.5% (inactive); in experiment [1] (setting [17]), 5.18%; in experiment [1] (setting [18]) it was -21.5%; in [1] (setting [19]) it was -13.2%; in [2] (at 0.5 µM), -17.9% (inactive); in experiment [2] (setting [20]), -42.5%. Also, the inhibition in experiment [2] (setting [21]) is -28.1%; in [3] (at 0.5 µM), -12% (inactive); in experiment [3] (setting [22]), -9.84%; in experiment [3] (setting [23]) it was -22%; in [4] (at 0.5 µM), 0.22% (inactive); in [4] (setting [24]) it was -17.7%. Further, the inhibition in [4] (setting [25]) was -11.8%; in [5] (at 0.5 µM), -7.15% (inactive); in experiment [5] (setting [18]) it was -29.8%; in [5] (setting [19]), -34%; in experiment [6] (setting [26]) it was 4.16%; in [6] (at 0.5 µM), -5.57% (inactive). The inhibition in [6] (setting [27]) is 10.5%; in experiment [7] (at 0.5 µM), -10.7% (inactive); in experiment [7] (setting [28]), -21%; in experiment [7] (setting [29]), -11%.
As for `CN(C)Cc1ccc(-c2nc3cccc4c3n2CCNC4=O)cc1`, the inhibition in experiment [1] (at 0.5 µM) was -21.9% (inactive) and -12.8% (inactive); in experiment [1] (setting [17]) it was -8.61% and -31.3%; in experiment [1] (setting [18]), -36.5% and -4.44%; in [1] (setting [19]), -20.1% and -27.3%; in experiment [2] (at 0.5 µM) it was -12.7% (inactive) and -34.7% (inactive); in experiment [2] (setting [20]), 3.27% and -18.3%. In addition, the inhibition in experiment [2] (setting [21]) was -10.7% and -61.5%; in [3] (at 0.5 µM), -4.1% (inactive) and -8.91% (inactive); in [3] (setting [22]) it was -6.79% and -18.1%; in experiment [3] (setting [23]), -1.2% and -11.2%; in experiment [4] (at 0.5 µM), 2.77% (inactive) and -2.19% (inactive); in experiment [4] (setting [24]), -14.3% and 1.91%. For the same molecule, the inhibition is -5.64% and -29.4% in [4] (setting [25]); -22.3% (inactive) and -21% (inactive) in experiment [5] (at 0.5 µM); -26.3% and -32% in experiment [5] (setting [18]); -30.5% and -31.6% in experiment [5] (setting [19]); 7.25% and 16.2% in [6] (setting [26]); 0.7% (inactive) and -0.32% (inactive) in experiment [6] (at 0.5 µM). The inhibition in [6] (setting [27]) was 5.02% and -8.46%; in experiment [7] (at 0.5 µM), 3.46% (inactive) and 6.94% (inactive); in experiment [7] (setting [28]), 2.28% and -1.45%; in experiment [7] (setting [29]) it was 8.6% and 1.46%.
On to `COC(=O)C1=CO[C@@H](O)[C@@H]2C(CO)=CC[C@H]12`, for which, in [13], the inhibition was -3% (inactive). In addition, the fluorescence ratio (interference) in experiment [14] was 1 (inactive). Besides, the outcome in experiment [15] was inactive. The z-score in experiment [9] is -0.175 (inactive).
With `Nc1nc(OCc2ccccc2)c2[nH]cnc2n1`, the period change in experiment [12] is -0.35 h (inactive). In addition, the inhibition in experiment [13] was -2% (inactive). In addition, the fluorescence ratio (interference) in experiment [14] is 0.9 (inactive). Moreover, the call in experiment [15] was inactive. Further, the z-score in experiment [9] was -0.125 (inactive).
Consider `C=CC(=O)Nc1cccc(Nc2nc(NC3CCC(N(C)C)CC3)nc3c2ncn3C(C)C)c1` (stereo not given), for which, in experiment [16], the liver cell % of control is 43.6% and the parasite % of control is 15.4% (inactive).
Regarding `O=c1[nH]c(=O)n([C@H]2C[C@H](O)[C@@H](CO)O2)cc1/C=C/Br`, in experiment [12], the period change was -0.01 h (inactive). In experiment [13], the inhibition was -1% (inactive). Also, the fluorescence ratio (interference) in [14] was 1 (inactive).
